The values that follow come from PubChem BioAssay (EPA / NIEHS).

By AC50 is commonly meant the concentration at which the activity in the assay is half-maximal.

Activity calls are given as the source filed them. The calls were made as follows: active = hit-call score of the fitted dose curve at least 0.9, where 1 is the maximum; inactive = score below 0.9.

Tumor necrosis factor (Homo sapiens), sequence (P01375 whole entry, looked up): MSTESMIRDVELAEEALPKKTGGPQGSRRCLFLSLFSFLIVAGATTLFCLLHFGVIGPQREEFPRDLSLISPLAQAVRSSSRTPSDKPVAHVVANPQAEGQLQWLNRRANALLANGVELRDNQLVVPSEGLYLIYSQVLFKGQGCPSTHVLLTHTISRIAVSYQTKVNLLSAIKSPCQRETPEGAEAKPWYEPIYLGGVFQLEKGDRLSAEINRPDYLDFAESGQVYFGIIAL

Read-out in the first experiment: Macrophage colony-stimulating factor (MCSF), CSF1 (gene 1435)
The experiment can be described thus: BSK_LPS_MCSF: BioMAP Diversity Plus: LPS Assay for Macrophage colony-stimulating factor (MCSF) Biomarker Activity (AID 2283083). The note with it: primary human HUVEC with PBMC; actives raise or lower the signal. Put shortly:
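HUVEC + PBMC co-culture (human primary), 24 h post-dose; M-CSF by ELISA; gain/loss of signal fitted bidirectionally vs DMSO baseline.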
For `C=C(C)C(=O)O[C@H]1C[C@@H]2CC[C@@]1(C)C2(C)C`, the AC50 is 29.9 µM (active).
Take `CCCCCCCCCCCCCCCCCC(=O)OCC(CC)CCCC` (stereo not drawn): the result was inactive.
Consider `CC(C)(COC(=O)c1ccccc1)COC(=O)c1ccccc1`, for which the AC50 is 30.9 µM (active).
On to `O=C(O)C[C@H](O)C[C@H](O)/C=C/c1c(C2CC2)nc2ccccc2c1-c1ccc(F)cc1`, for which the result was inactive.
Regarding `CCc1c(C)cc(N)c(CC)c1N`, the result was inactive.
In the case of `CC(=O)OCCC(C)CC(C)(C)C` (stereo not drawn), the result was inactive.
Turning to `O=C(O)c1cn(-c2ccc(F)cc2)c2cc(N3CCNCC3)c(F)cc2c1=O`, the outcome was inactive.
As to `CCn1c2ccccc2c2cc(N)ccc21`, the concentration at half-maximal activity (AC50) was 7.37 µM (active).
On the same count and under the same terms, then `O=C1OC2(c3cc(Br)c(O)c(Br)c3Oc3c2cc(Br)c(O)c3Br)c2c(Cl)c(Cl)c(Cl)c(Cl)c21`, with 5.42 µM (active).
For `OC1OC[C@@H](O)[C@H](O)[C@H]1O` (stereo partly drawn), the result was inactive.
In the case of `BrC1CCC(Br)C(Br)CCC(Br)C(Br)CCC1Br` (stereo not drawn), the concentration at half-maximal activity (AC50) is 4.67 µM (active).
`Nc1cc([N+](=O)[O-])ccc1Cl`: the result was inactive.
As to `CC(=O)O[C@]1(C(C)=O)CC[C@H]2[C@@H]3C[C@H](C)C4=CC(=O)CC[C@]4(C)[C@H]3CC[C@@]21C`, the outcome was inactive.
For `CCCCC(CC)COC(=O)/C=C\C(=O)OCC(CC)CCCC` (stereo not drawn), the result was inactive.
The same measure, in the same setting: as for `CCCCCCCCCC=O`, the entry is “inactive”.
Take `CC1COc2ccccc2N1C(=O)C(Cl)Cl` (stereo not drawn): the concentration at half-maximal activity (AC50) is 8.01 µM (active).
On to `O=P(c1ccccc1)(c1ccccc1)c1ccccc1`, for which the result was inactive.
In the case of `OC[C@H]1O[C@H](O[C@]2(CCl)O[C@H](CCl)[C@@H](O)[C@@H]2O)[C@H](O)[C@@H](O)[C@H]1Cl`, the result was inactive.
Consider `Nc1cc([N+](=O)[O-])ccc1O`, for which the result was inactive.
As to `c1ccc2sc(SN(C3CCCCC3)C3CCCCC3)nc2c1`, the AC50 was 5.57 µM (active).
`COc1cc(C=O)ccc1OC(=O)C(C)C`: the outcome was inactive.
For `CC(C)c1ccc(C(C)C)cc1`, the result was inactive.

Read-out in a further experiment: Tissue Factor, F3 (gene 2152)
The experiment can be described thus: BSK_LPS_TissueFactor: BioMAP Diversity Plus: LPS Assay for Tissue Factor Biomarker Activity (AID 2283084). The following applies: primary human HUVEC with PBMC; actives raise or lower the signal. The method in brief: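 HUVEC/PBMC co-culture, LPS-activated; CD142 ELISA read 24 h post-dose; bidirectional curve fit vs DMSO negative control.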
Regarding `O=C(O)c1cn(C2CC2)c2cc(N3CCNCC3)c(F)cc2c1=O`, the outcome was inactive.
For the molecule `C=C(C)C(=O)O[C@H]1C[C@@H]2CC[C@@]1(C)C2(C)C`, the concentration at half-maximal activity (AC50) is 36.8 µM (active).
`CCCCCCCCCCCCCCCCCC(=O)OCC(CC)CCCC` (stereo not drawn): the result was inactive.
Regarding `CC(C)(COC(=O)c1ccccc1)COC(=O)c1ccccc1`, the outcome was inactive.
As for `O=C(O)C[C@H](O)C[C@H](O)/C=C/c1c(C2CC2)nc2ccccc2c1-c1ccc(F)cc1`, the outcome was inactive.
`CCc1c(C)cc(N)c(CC)c1N`: the result was inactive.
Turning to `CC(=O)OCCC(C)CC(C)(C)C` (stereo not drawn), the result was inactive.
On to `O=C(O)c1cn(-c2ccc(F)cc2)c2cc(N3CCNCC3)c(F)cc2c1=O`, for which the outcome was inactive.
On the same count and under the same terms, as for `CCn1c2ccccc2c2cc(N)ccc21`, the entry is “inactive”.
Turning to `O=C1OC2(c3cc(Br)c(O)c(Br)c3Oc3c2cc(Br)c(O)c3Br)c2c(Cl)c(Cl)c(Cl)c(Cl)c21`, the AC50 was 8.77 µM (active).
Take `OC1OC[C@@H](O)[C@H](O)[C@H]1O` (stereo partly drawn): the result was inactive.
Turning to `BrC1CCC(Br)C(Br)CCC(Br)C(Br)CCC1Br` (stereo not drawn), the result was inactive.
For the molecule `Nc1cc([N+](=O)[O-])ccc1Cl`, the outcome was inactive.
Same read-out and setting: as for `CC(=O)O[C@]1(C(C)=O)CC[C@H]2[C@@H]3C[C@H](C)C4=CC(=O)CC[C@]4(C)[C@H]3CC[C@@]21C`, the entry is “inactive”; as for `CCCCC(CC)COC(=O)/C=C\C(=O)OCC(CC)CCCC` (stereo not drawn), “inactive”.
Same read-out and setting: then `CCCCCCCCCC=O`, with “inactive”.
On the same count and under the same terms, then `CC1COc2ccccc2N1C(=O)C(Cl)Cl` (stereo not drawn), with “inactive”.
`O=P(c1ccccc1)(c1ccccc1)c1ccccc1`: the outcome was inactive.
In the case of `OC[C@H]1O[C@H](O[C@]2(CCl)O[C@H](CCl)[C@@H](O)[C@@H]2O)[C@H](O)[C@@H](O)[C@H]1Cl`, the result was inactive.
On the same count and under the same terms, then `Nc1cc([N+](=O)[O-])ccc1O`, with “inactive”; and `c1ccc2sc(SN(C3CCCCC3)C3CCCCC3)nc2c1`, with “inactive”.
In the case of `COc1cc(C=O)ccc1OC(=O)C(C)C`, the outcome was inactive.
Still for that read-out and setting: then `CC(C)c1ccc(C(C)C)cc1`, with “inactive”.

Read-out in a further experiment: Tumor necrosis factor (Homo sapiens) (UniProt P01375)
The experiment can be described thus: BSK_LPS_TNFa: BioMAP Diversity Plus: LPS Assay for Tumour Necrosis Factor alpha (TNFa) Biomarker Activity (AID 2283085).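 As to AC50: TNFa protein level quantified by ELISA in the co-culture.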 The following applies: primary human HUVEC with PBMC; actives raise or lower the signal. The method in brief: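 ELISA-based TNFa endpoint in a human endothelial–PBMC co-culture sampled 24 h post-exposure. Curves were fitted in both directions using DMSO as baseline of activity.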
Turning to `O=C(O)c1cn(C2CC2)c2cc(N3CCNCC3)c(F)cc2c1=O`, the result was inactive.
Regarding `C=C(C)C(=O)O[C@H]1C[C@@H]2CC[C@@]1(C)C2(C)C`, the outcome was inactive.
For `CCCCCCCCCCCCCCCCCC(=O)OCC(CC)CCCC` (stereo not drawn), the outcome was inactive.
Regarding `CC(C)(COC(=O)c1ccccc1)COC(=O)c1ccccc1`, the result was inactive.
In the case of `O=C(O)C[C@H](O)C[C@H](O)/C=C/c1c(C2CC2)nc2ccccc2c1-c1ccc(F)cc1`, the AC50 was 3.17 µM (active).
Consider `CCc1c(C)cc(N)c(CC)c1N`, for which the result was inactive.
On the same count and under the same terms, as for `CC(=O)OCCC(C)CC(C)(C)C` (stereo not drawn), the entry is “inactive”; as for `O=C(O)c1cn(-c2ccc(F)cc2)c2cc(N3CCNCC3)c(F)cc2c1=O`, “inactive”; as for `CCn1c2ccccc2c2cc(N)ccc21`, “inactive”.
Take `O=C1OC2(c3cc(Br)c(O)c(Br)c3Oc3c2cc(Br)c(O)c3Br)c2c(Cl)c(Cl)c(Cl)c(Cl)c21`: the outcome was inactive.
Regarding `OC1OC[C@@H](O)[C@H](O)[C@H]1O` (stereo partly drawn), the result was inactive.
With `BrC1CCC(Br)C(Br)CCC(Br)C(Br)CCC1Br` (stereo not drawn), the outcome was inactive.
`Nc1cc([N+](=O)[O-])ccc1Cl`: the result was inactive.
Regarding `CC(=O)O[C@]1(C(C)=O)CC[C@H]2[C@@H]3C[C@H](C)C4=CC(=O)CC[C@]4(C)[C@H]3CC[C@@]21C`, the result was inactive.
With `CCCCC(CC)COC(=O)/C=C\C(=O)OCC(CC)CCCC` (stereo not drawn), the result was inactive.
Regarding `CCCCCCCCCC=O`, the result was inactive.
Regarding `CC1COc2ccccc2N1C(=O)C(Cl)Cl` (stereo not drawn), the AC50 was 4.9 µM (active).
Take `O=P(c1ccccc1)(c1ccccc1)c1ccccc1`: the result was inactive.
As for `OC[C@H]1O[C@H](O[C@]2(CCl)O[C@H](CCl)[C@@H](O)[C@@H]2O)[C@H](O)[C@@H](O)[C@H]1Cl`, the result was inactive.
As to `Nc1cc([N+](=O)[O-])ccc1O`, the outcome was inactive.
Turning to `c1ccc2sc(SN(C3CCCCC3)C3CCCCC3)nc2c1`, the half-maximal activity concentration (AC50) was 5.77 µM (active).
For the molecule `COc1cc(C=O)ccc1OC(=O)C(C)C`, the outcome was inactive.
In the case of `CC(C)c1ccc(C(C)C)cc1`, the outcome was inactive.
